Laboratory results: PubChem BioAssay (NCI)
About 79,000 compounds went through this panel and 15% of them were active in at least one assay; those are over-represented in the sample as a whole. Values without a mark were called inactive. Calls of active or inactive are those of the source. No stated cut-off is given here; in the data, active means growth inhibition above about 70%; inactive means the rest.

Key:
[1] = NCI Yeast Anticancer Drug Screen. Data for the rad50 strain (AID 155);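 further: 0% = growth of vehicle-only cultures of the same strain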; details: S. cerevisiae rad50 strain growth inhibition; at 50.0 µM; hits give high values
Method in brief: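 Cells are treated with compound, grown, and their growth is then scored against vehicle-only cultures of the same repair-deficient yeast strain.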

[2] = NCI Yeast Anticancer Drug Screen. Data for the mec2-1 strain (AID 157); details: S. cerevisiae mec2-1 strain, at 50.0 µM, hits give high values
Method in brief: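 Mutant yeast (mec2-1) grown with compound; growth inhibition relative to vehicle control reported.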

[3] = NCI Yeast Anticancer Drug Screen. Data for the sgs1 mgt1 strain (AID 161);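 further: 0% = growth of cultures given vehicle only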; details: S. cerevisiae sgs1 mgt1 strain, at 50.0 µM, hits give high values
Method in brief: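 Percent growth inhibition was derived by comparing compound-exposed mutant yeast with vehicle-exposed cultures. The strain carries alterations in DNA damage repair.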

[4] = NCI Yeast Anticancer Drug Screen. Data for the cln2 rad14 strain (AID 165);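 further: 0% = growth equal to vehicle treated cultures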; details: S. cerevisiae cln2 rad14 strain, at 50.0 µM, hits give high values
Method in brief: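 Readout is yeast growth inhibition versus vehicle-treated controls, using a strain with cln2 and rad14 alterations exposed to compound.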

[5] = NCI Yeast Anticancer Drug Screen. Data for the bub3 strain (AID 167); details: S. cerevisiae bub3 mutant strain, at 50.0 µM, hits give high values
Method in brief: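 Part of a panel of yeast mutants defective in DNA damage repair or cell cycle regulation. Each strain is grown with compound, and inhibition is calculated relative to solvent-treated cultures.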

[6] = NCI Yeast Anticancer Drug Screen. Data for the mlh1 rad18 strain (AID 175); details: S. cerevisiae mlh1 rad18 strain growth inhibition; at 50.0 µM; hits give high values
Method in brief: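 Genetically defined yeast (DNA repair-deficient) exposed to compounds; growth inhibition determined relative to vehicle.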

Compound | growth inhibition [1] | growth inhibition [2] | growth inhibition [3] | growth inhibition [4] | growth inhibition [5] | growth inhibition [6]
N#Cc1nc(COCc2ccccc2)oc1N | -19.9% | -12.5% | -5.45% | 1.75% | -19.5% | -10.9%
O=[N+]([O-])c1ccc(CCO)cc1 | -4.15% | -26.1% | -6.85% | -15.4% | -10.5% | -4.6%
CCCCCCC(=O)OC(C)CC(C)C (stereo unspecified) | 6.25% | 2.75% | -0.75% | -11.2% | -3.7% | 24.2%
Cn1c(=O)c2[nH]c(SCc3ccccn3)nc2n(C)c1=S | 6.05% | -42.5% | -20.9% | -47.1% | -26.6% | 13.4%
COc1ccc(C2OCC(C)O2)cc1OC (stereo unspecified) | -13.4% | 16.1% | -8.2% | -31.4% | -31.4% | -7.3%
C1=CC(=NN=P(c2ccccc2)(c2ccccc2)c2ccccc2)C=C1 | 21.7% | 7.9% | 20.3% | 19.9% | 18.7% | 13.5%
C#CC(OC(=O)c1cc([N+](=O)[O-])cc([N+](=O)[O-])c1)C1OC(C)(C)OC1C1COC(C)(C)O1 (stereo unspecified) | 27% | 26.4% | 57.1% | -1% | 7.25% | 58.5%
CCCCC(=O)NC1=CC(=O)c2ccccc2C1=O | 41.2% | 30.4% | 47.1% | 29.6% | 56.1% | 45.8%
O=[n+]1c2c(n([O-])c3ccccc31)CCCCC2 | 19.6% | -12.7% | -1.9% | -32.5% | -8.35% | -2.85%
Cc1nnc(N)s/c1=N/O | 7.5% | 4.6% | 2.45% | -5.55% | 3.15% | -11.6%
CCOC(=O)C(/C=N\C(=S)Nc1ccc(OCC)cc1)=C(/O)c1ccccc1 | -49.1% | -52.6% | -26.6% | -14.8% | -30.2% | 6.5%
C=CCC(OCCC)c1ccc2c(c1)OCO2 (stereo unspecified) | -7.1% | 0.6% | -0.65% | 5.05% | 3.4% | -12.6%
CC(c1ccccc1)C(O)S(=O)(=O)O (stereo unspecified) | 6.95% | 3.7% | 7.35% | -5.05% | 17.3% | -0.35%
COc1ccc2c(c1O)-c1c(OC)c(OC)cc3c1[C@H](C2)[N+](C)(C)CC3 | -9% | -12.2% | 11.2% | 1.65% | -1.1% | -53.4%
CC(O)c1nc2c3ccccc3ccc2n1C (stereo unspecified) | -6.15% | -0.2% | -6.45% | -42.6% | -1.25% | -8.6%
O=C(C(=O)c1cc(-c2ccccc2)nc2ccc3ccccc3c12)c1ccccc1 | -24.3% | -5.65% | -1.05% | 13.9% | 30.1% | 14.3%
O=C(O)C1CC2C3CC(C(=O)O)C(C3)C2C1 (stereo unspecified) | -15.8% | -24.7% | -5.55% | -1.85% | -10.8% | -13.9%
C[N+]1(C)C2Cc3ccccc3C1Cc1ccccc12 | -1.7% | -11.6% | 11.4% | 10.4% | 3.75% | -57%
Cc1ccc(C(=O)C[N+]2(C)CCOCC2)cc1 | 15.8% | -7.5% | 16.6% | -21.9% | 8.4% | 20.4%
CC(C)(C)CNC(=S)Nc1ccccc1 | 3.45% | 2.6% | 3.4% | 3.55% | -2.05% | 10%
c1ccc(Cc2c[nH]c3ccccc23)cc1 | 9.45% | -0.05% | 9.4% | -9.6% | -1.85% | 14.9%

Compound | growth inhibition [1] | growth inhibition [2] | growth inhibition [3] | growth inhibition [4] | growth inhibition [5] | growth inhibition [6]
CC(C)(C)NC(=O)NCc1ccccc1Cl | 2.9% | -8.1% | -2.7% | -52.5% | -0.75% | -8.35%
O=C1CSC(c2ccc(Br)cc2)N1c1nncs1 (stereo unspecified) | -2.75% | 19.6% | 18.2% | -9.95% | 6.6% | 23.3%
Nc1cccc(Cl)c1C(=O)O | -28.1% | -30.2% | -10.8% | -11.7% | -25.8% | -19.2%
O=S(=O)(Cl)c1cccc2cc3ccccc3cc12 | 0.6% | -10.1% | 3.95% | -12.9% | 12.9% | -7.05%
CC(=O)OCCn1c2ccccc2nc2cc3c(cc21)c(Cl)c(=O)c1ccccc13 | 29.6% | 14.3% | 21.1% | 25.6% | -1.6% | 13.4%
CN1CCCCC1C[CH2][Sn]([c]1ccccc1)([c]1ccccc1)[c]1ccccc1 (stereo unspecified) | 99.6% (active) | 99.5% (active) | 99.7% (active) | 99.2% (active) | 99.2% (active) | 99.5% (active)
CC(C)(C)c1ccc(OCCCCl)c(CCl)c1 | 23.4% | 2.75% | 10.1% | 7.65% | 52% | 12.6%
COc1ccc(C2c3cc4c(cc3OC3(N5CCCC5)CCCC23)OCO4)c(OC)c1 (stereo unspecified) | 0.85% | -6.8% | -1.5% | 14.2% | 15.2% | 11.6%
CC[C@@H](C)[C@H]([C@H](CC(=O)N1CCC[C@@H]1[C@@H](OC)[C@H](C)C(=O)N[C@H](Cc1ccccc1)c1nccs1)OC)N(C)C(=O)[C@H](NC(=O)[C@@H](C(C)C)N(C)C)C(C)C | 6.95% | -22.6% | -2.2% | 8.3% | 20.3% | 16.8%
Cc1ccc(S(=O)(=O)N2CCCSCCSCCCN(S(=O)(=O)c3ccc(C)cc3)CC2)cc1 | 8.85% | -10.8% | 4% | -45% | -10.1% | 2.05%
Nc1nc2c(ncn2C2OC(COC(=O)c3ccccc3)C(OC(=O)c3ccccc3)C2OC(=O)c2ccccc2)c(=O)[nH]1 (stereo unspecified) | -25.9% | -12.8% | -0.6% | 11.5% | 0.9% | -7.65%
CCCCCC(C)(C)O | 7.6% | -6.55% | -3.9% | -40.9% | 4.75% | -4.75%
CC(=O)/C=C\c1ccc(-c2ccccc2)cc1 | 2.65% | -36.2% | -3.6% | -0.6% | -18.9% | -22.7%
CC(=O)OC1(C)C(=O)OC/C2=C/CN(C)CCC(OC(=O)C(O)(C(C)Cl)CC1C)C2=O (stereo unspecified) | 4.75% | 2.9% | -7.95% | 13% | -6.35% | -43.9%
CCOC(=O)C(=CNc1cccc(Cl)c1)C(=O)OCC | -2.8% | -11.4% | -18.9% | -26.9% | 32.2% | -19.9%
c1ccc2c(c1)CSc1ccccc1-2 | 9.8% | -8.9% | -6.4% | -12.2% | 7% | -3.65%
O=CNCCN(C=O)CCO | -28.6% | -29.9% | -31.9% | 1.85% | -12% | -9.55%
CNC(CCc1ccccc1)C(=O)O (stereo unspecified) | 1.9% | -1.25% | 8.4% | -7.3% | 4.4% | 2.7%
CCOc1ccc(NC(=O)C(=O)C(/C(=N/N)C(=O)OC)c2nc3ccc([N+](=O)[O-])cc3[nH]c2=O)cc1 (stereo unspecified) | 6.9% | -6% | 3.5% | 13.3% | 7% | 21.9%
COc1ccc(C(=O)NNC(=O)c2ccc3ccccc3c2)cc1 | 10.8% | 1.25% | 9.8% | 9.95% | 5.5% | -7.3%
